PKM2 act: PKM2 (human) enzyme activation | 260,000 tested, 0.34% active | P14618 | AID 1631 | Potency, µM (series often up to 57.5 µM), for the others: top-dose activation, usual class: activators | purified PKM2, Kinase-Glo ATP luminescence, activation; response scale: 0% is enzyme alone, no compound; further: potency means the concentration at half of the fitted maximal effect; on the % scale 0 is the no-effect control and ±100 the full control effect; nearly all actives have a fitted effect of over 55% in size
Target sequence (P14618 whole entry, looked up): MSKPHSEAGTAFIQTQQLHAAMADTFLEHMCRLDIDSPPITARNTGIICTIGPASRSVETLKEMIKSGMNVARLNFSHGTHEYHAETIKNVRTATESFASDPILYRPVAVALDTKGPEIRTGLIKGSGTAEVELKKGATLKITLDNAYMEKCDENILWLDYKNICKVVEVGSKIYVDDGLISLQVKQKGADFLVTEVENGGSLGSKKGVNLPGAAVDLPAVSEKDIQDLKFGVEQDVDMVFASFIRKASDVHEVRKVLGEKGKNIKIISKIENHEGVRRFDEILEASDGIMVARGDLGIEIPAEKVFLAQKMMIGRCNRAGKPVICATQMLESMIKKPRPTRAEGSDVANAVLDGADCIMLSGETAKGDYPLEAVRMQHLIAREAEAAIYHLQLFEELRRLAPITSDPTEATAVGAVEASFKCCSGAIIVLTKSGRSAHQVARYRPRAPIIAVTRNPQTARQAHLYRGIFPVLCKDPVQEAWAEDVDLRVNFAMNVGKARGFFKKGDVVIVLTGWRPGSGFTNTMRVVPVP
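Kinase-Glo luminescence reports ATP generated from ADP (0.1 mM) and PEP (0.5 mM) by purified hPK-M2 after 1 h at room temperature, pH 7.2 imidazole buffer; intermediate enzyme activity allows detecting inhibitors and activators.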
IL2 activator: IL-2 activation; activation, % (series mostly up to about 46 µM); AID 652025; IL-2 activation reporter assay, cell-based qHTS; stimulated with anti-CD3/CD4/CD28 beads; in transgenic mouse T cells; 360,000 tested, 0.065% active; in the data active means activation above about 50%; inconclusive means mostly about 30% to 49%; further: 0% is about no effect
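Readout is EGFP and DsRed signal by fluorescent plate cytometry after 18 h at 37 degrees C. Transgenic mouse T cells (750/well) received compound for 60 min before bead stimulation (anti-CD3, anti-CD4, anti-CD28); memory T cells served as non-tolerant control.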
Vif-A3F inh: inhibitors of Vif-A3F interaction; HeLa A3F-eYFP + Vif (tagged APOBEC3F with the HIV-1 protein that degrades it), YFP fluorescence increase; Potency, µM (series often up to 46.1 µM), inactives show at the highest dose activity, negative = active; 390,000 tested, 0.2% active; AID 602313; further: potency means the concentration at half of the fitted maximal effect; % of control where 0% means no effect; nearly all actives have a fitted effect of over 65% in size
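HeLa cells stably expressing A3F-eYFP plus Vif, plated and incubated overnight at 37 deg C, then exposed to compounds overnight at 37 deg C. Blocked degradation read as raised yellow fluorescence (Ex 488/Em 500-530).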
Vif-A3G inh: Vif-A3G binding inhibition; AID 602310; HeLa A3G-eYFP + Vif (tagged APOBEC3G with the HIV-1 protein that degrades it), YFP fluorescence, overnight; Potency, µM (top dose mostly 46.1 µM), without a hit: at the top dose activity, negative = active, usual class: inhibitors; 410,000 tested, 0.076% active; further: potency means the concentration at half of the fitted maximal effect; on the % scale 0 is the no-effect control and ±100 the full control effect; nearly all actives have a fitted effect of over 60% in size
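Read-out is eYFP fluorescence (Ex 488/Em 500-530) from Vif-expressing HeLa A3G-eYFP cells; more signal means A3G escaped Vif-mediated degradation. Cells plated overnight, compound pinned in, incubated overnight at 37 deg C.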
The depositor's hits bear a star; ? = inconclusive; . = not tested or not shown. Only some compounds are listed: those with a hit (about 0.53% of all), similar ones and a draw of the others. Unless noted, the call rests on the fitted dose curve; in most records, active means well fitted curve in the direction sought with a large enough effect; inconclusive means small, poorly fitted or top-dose-only effect, or another doubt; inactive means no such curve, though single readings can be large; an effect the other way counts as inactive or inconclusive.

SMILES	PKM2 act	IL2 activator	Vif-A3F inh	Vif-A3G inh
c1ccc(Cn2ncc3c(NCc4ccco4)ncnc32)cc1	14µM*	-3	1%	-20%
O=C(O)CCCNc1cc(N2CCN(C(=O)c3ccco3)CC2)c2noc3c2c1C(=O)c1ccccc1-3	-9%	0	?	22µM*
c1ccc(-n2ncc3c(NCc4ccco4)ncnc32)cc1	-4%	-1	-7%	-22%
CCOC(=O)c1c(-c2ccc(C)cc2)csc1NC(=O)/C(C#N)=C/c1ccc(O)c(OC)c1	29%	-7	?	10µM*
COC(=O)c1ccc(-c2noc(CN(C)CCC3CCCCO3)n2)cc1 (stereo unspecified)	0.2µM*	0	-1%	-6%
Cc1c(N2C(=O)/C(=C/c3ccc(N(C)C)cc3)N(C)C2=S)c(=O)n(-c2ccccc2)n1C	.	10	10µM*	?
CN(C)c1ccc(/C=N/NC(=O)c2ccccc2)cc1	-40%	-4	-6%	?
Cc1cn(C)c(CC(=O)Nc2cccc(C#N)c2)c1C(=O)O	.	.	7%	-4%
CCCCOc1ccc2c(c1)/C(=C(\C(Cl)=C(Cl)Cl)[N+](=O)[O-])N2	19%	0	22µM*	?
CCOc1ccc(C2c3[nH]c4ccccc4c3CCN2C(=O)Cc2cccc(OCC)c2OCC)cc1 (stereo unspecified)	.	.	5%	4%
COc1ccc(N2C(=O)[C@@H]3[C@H](C2=O)[C@H]2C=CC=NN2[C@@H]3C(=O)Nc2ccc(Cl)cc2)cc1	8.9µM*	0	11%	0%
O=Cc1sc(Nc2ccccc2)nc1Cl	3%	2	25µM*	?
Cc1ccccc1CN(C)C(=O)COC(=O)c1ccc2[nH]c(C)c(C)c2c1	.	16	1%	6%
O=C(C[n+]1ccncc1)c1ccc2ccccc2c1	.	.	.	-3%
N=c1c(S(=O)(=O)c2ccc(Cl)cc2)cc2c(=O)n3ccccc3nc2n1CCc1ccccc1	-4%	.	.	.
COc1ccc2nc(C)cc(Nc3ccc(C)cc3)c2c1	?	-2	-1%	2%
COc1ccc(S(=O)(=O)Nc2ccc(S(=O)(=O)Nc3nccs3)cc2)cc1	13µM*	-1	1%	-4%
CC(C)CCNC(=O)c1ccc2c(c1)NC(=O)C(CS(=O)(=O)Cc1cccc(Br)c1)N2 (stereo unspecified)	.	.	11µM*	?
Cn1c(N)c(S(=O)(=O)c2ccc(Br)cc2)c2nc3ccccc3nc21	25µM*	-2	-14%	-3%
N=c1c(C(=O)NCc2ccc3c(c2)OCO3)cc2c(=O)n3ccccc3nc2n1Cc1cccnc1	?	-3	-5%	-1%
COc1ccc(C)cc1NC(=O)Nc1ccccc1OCc1cc(=O)n2ccccc2n1	.	.	-5%	-8%
COc1ccccc1NC(=O)C1=C(C)Nc2nc(CCCO)nn2C1c1cccc(O)c1 (stereo unspecified)	.	.	4%	-6%
Cc1cc2c(s1)c1cnn(CC(=O)NCCc3ccccc3)c(=O)c1n2C	-4%	0	0%	-9%
N#C/C(=C\c1ccc(-c2ccccc2)cc1)c1nc(-c2ccco2)cs1	-1%	79*	-8%	-3%
Cc1ccc(-n2c(=O)c3c4c(sc3n(Cc3ccccc3F)c2=O)CCC4)cc1C	.	.	-3%	4%
SMILES	PKM2 act	IL2 activator	Vif-A3F inh	Vif-A3G inh
OCCCn1c(C2CCCN2c2nc(-c3ccc(Cl)cc3)cs2)nc2cc(Cl)c(Cl)cc21 (stereo unspecified)	.	0	22µM*	-2%
COC1=C/C(=C/c2c(N)n3nc(-c4ccc(C)cc4)sc3nc2=O)C=CC1=O	?	5	11µM*	-18%
CCCCn1c(NC(=O)c2ccco2)c(S(=O)(=O)c2ccc(C)cc2)c2nc3ccccc3nc21	26%	0	25µM*	?
COc1ccc(CCc2ccnc3ccccc23)cc1	.	0	0%	-3%
CN(C)c1ccc2c(c1)OC(N)=C(C#N)C2c1cccc(F)c1 (stereo unspecified)	5%	9	22µM*	?
O=S(=O)(NCCCO)c1ccc2c(c1)Cc1cc(S(=O)(=O)NCCCO)ccc1-2	13µM*	1	-7%	0%
COc1cccc(-c2nc(CS(=O)(=O)CC(=O)NCCc3ccc(Cl)cc3)c(C)o2)c1	.	.	9%	4%
COc1ccc(CNC(=O)N2CCN(S(=O)(=O)c3ccccc3F)CC2)cc1	.	-4	-7%	-1%
COc1ccc2nc(C)cc(NCc3ccc(F)cc3)c2c1	5%	65*	?	?
CCOc1cc(N(CC)CC)ccc1/C=C(/C#N)c1nc2ccccc2[nH]1	3%	18	3.5µM*	?
Cc1ccc(-c2cn3nc(-c4ccccc4)c(-c4ccccc4)nc3n2)cc1	17%	1	4.5µM*	-18%
Oc1sc(C=Nc2ccccc2)c2ccccc12	-5%	9	25µM*	11µM*
Cc1ccc(N/C=C(\C#N)S(=O)(=O)c2ccccc2)cc1	21%	-1	-22%	6%
CCOC(=O)c1c(-c2ccccc2)csc1NC(=O)/C(C#N)=C\c1ccc(O)c(OC)c1	.	-1	?	?
COCCOC(=O)c1[nH]c2c(c1C)C(=O)CC(c1ccco1)C2 (stereo unspecified)	?	-3	-13%	?
O=c1oc2ccc(Br)cc2cc1S(=O)(=O)c1ccc(F)cc1	2.8µM*	-1	0%	?
Brc1ccc(/C=C2\C=Cc3ccccc32)cc1	.	.	.	-9%
CC1Cc2ccccc2N1c1ncnc2c1nnn2Cc1ccccc1Cl (stereo unspecified)	-2%	0	-3%	2%
COc1ccccc1NC(=O)CSc1oc(-c2ccc(F)cc2)nc1S(=O)(=O)c1ccc(Br)cc1	.	.	-25%	-8%
C=CCc1cccc(CNc2nc3ccccc3n2C(C)C)c1O	32µM*	-3	-6%	1%
COc1ccccc1-c1noc(-c2ccc(NCC3CCCO3)c([N+](=O)[O-])c2)n1 (stereo unspecified)	.	.	3%	-4%
COc1ccc(CCNC(=O)CCc2c(C)nc3c(c(C)nn3-c3ccccc3)c2C)c(OC)c1	.	.	-1%	0%
COc1cccc(/C=c2\s/c(=C/C(=O)c3ccc(C)cc3)[nH]c2=O)c1OC	-5%	0	?	-13%
COc1cccc(CC(=O)Nc2ccc(S(=O)(=O)Nc3nccs3)cc2)c1	.	0	-6%	0%
CCN(CC)CCCNc1ccc2ncn3c4ccc(O)cc4c(=O)c1c23	.	124*	22µM*	?
O=C1CSC(=S)N1Cc1cccnc1	12%	0	11µM*	?
CC(=O)Oc1ccc2c(c1)C(=O)CCCCCC(=O)O2	.	-4	-1%	1%
N#Cc1c(C(F)(F)F)cc(-c2ccco2)nc1SCc1ccccn1	3%	4	25µM*	?
CCS(=O)(=O)c1nn2c(N)c(/C=C3/C=CC(=O)C(OC)=C3)c(=O)nc2s1	-23%	1	20µM*	-8%

Assay outcomes: PubChem, National Center for Advancing Translational Sciences (NCATS)
